Screening data (PubChem)
KLF5 inhibitor: kruppel-like factor 5 inhibition. inhibition, % at 5 µM. 290,000 compounds, 0.23% hits. AID 1700. DLD-1 KLF5 promoter-luciferase reporter, luminescence;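 active means inhibition above a per-plate limit of that plate's mean compound inhibition plus 3 SD, cut at about 60% in these data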;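 further: higher means less KLF5 promoter-driven luciferase light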
Ba/F3 V617F tox: loss of viability in JAK2V617F-driven Ba/F3 cells | Ba/F3 EpoR-JAK2V617F viability, ATP luminescence | inhibition, % at 5.6 µM | 220,000 compounds, 1.1% hits;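 active means inhibition above the campaign mean plus 3 SD over all tested compounds, cut at about 24% in these data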;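 further: cytokine-independent growth of Ba/F3 cells driven by EpoR plus mutant JAK2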
BaF3 tox: reduces parental Ba/F3 cell viability, JAK2V617F counter-screen | AID 1486 | CellTiter-Glo ATP luminescence | inhibition, % at 5.6 µM | 220,000 compounds, 1.1% hits;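 active means inhibition above a per-campaign cutoff, the mean inhibition of all tested compounds plus 3 SD, cut at about 27% in these data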
IEC-6 tox-1: kills IEC-6 intestinal cells in KLF5 counter-screen. IEC-6 cytotoxicity, luminescence viability. inhibition, % at 5 µM. 290,000 compounds, 0.78% hits
APP 5UTR inh: APP translation inhibition; SH-SY5Y APP 5'UTR-luciferase reporter, luminescence; inhibition, % at 2 µM; 190,000 compounds, 0.82% hits; AID 1285;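 active means inhibition above a set limit, derived from the sample mean plus 3 SD, cut at about 45% in these data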
KLF5 inh confirm: confirmation of KLF5 inhibitors. shares compounds with KLF5 inhibitor. DLD-1 KLF5 promoter firefly luciferase reporter, luminescence. inhibition, % at 4 µM. 610 compounds, 79% hits. AID 1834;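 active means inhibition above a set limit taken from the earlier primary screen, cut at about 63% in these data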
IEC-6 tox-2: kills rat IEC-6 cells in KLF5 counter-screen | shares compounds with KLF5 inhibitor | IEC-6 rat intestinal cells, viability luminescence | inhibition, % at 4 µM | 610 compounds, 56% hits | AID 1905; in the data active means inhibition above about 23%;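 further: cells exposed to compounds for 48 hours before viability read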
IEC-6 tox confirm: IEC-6 cytotoxicity, confirmation assay. inhibition, % at 5 µM. shares compounds with IEC-6 tox-1. IEC-6 rat intestinal epithelial viability, luminescence. 1,900 compounds, 63% hits
Hits are given with their value; – = inactive; · = not tested or not shown. Compounds with a hit are over-represented: about 1.8% of the library has one in this group of screens. Unless noted, no stated cut-off is given here; in the data, active means inhibition above about 22%; inactive means the rest.

SMILES | KLF5 inhibitor | Ba/F3 V617F tox | BaF3 tox | IEC-6 tox-1 | APP 5UTR inh | KLF5 inh confirm | IEC-6 tox-2 | IEC-6 tox confirm
CCOc1ccc2c(c1)C(C)=CC(C)(C)N2S(=O)(=O)c1ccc(NC(C)=O)cc1 | 73.4 | · | · | 92.4 | · | 88.7 | 70.8 | 71.7
Oc1ccc(N=Nc2ccccc2C(F)(F)F)c2cccnc12 | 62.5 | · | · | 44.6 | · | 85.8 | – | –
Cc1cc(C)c(S(=O)(=O)Nc2ccc3c4c(cccc24)CC3)c(C)c1 | 70.5 | 76.7 | 79.4 | 89.3 | 95.2 | 84.2 | 56.8 | 56.1
CCN(C(=O)CN1C(=O)COc2ccc(S(=O)(=O)N3CCCCCC3)cc21)c1cccc(C)c1 | – | · | · | – | · | · | · | ·
CCN(CC)c1ccc(-c2nn3c(-c4n[nH]c5c4CCC5)nnc3s2)cc1 | 72.6 | 74.5 | 77.5 | 85.4 | 96.0 | 76.5 | 62.0 | 50.3
O=C(CSc1n[nH]c(-c2ccccn2)n1)Nc1ccc(Cl)cc1 | 72.6 | · | · | 43.7 | · | 62.9 | – | 28.8
CCOC(=O)c1[nH]c(C)c(C(=O)Nc2cc(Cl)ccc2C)c1C | 71.8 | 73.6 | 73.2 | 82.0 | 95.4 | 67.7 | 61.2 | 63.1
O=C(Nc1nc2cc3c(cc2s1)OCCO3)c1ccco1 | 86.3 | · | · | 22.8 | · | 81.4 | – | –
C=CCOC(=O)c1[nH]c2c(c1C)C(=O)CC(c1ccco1)C2 (stereo not drawn) | 89.9 | 82.1 | 83.6 | 88.8 | 96.5 | 83.7 | 60.2 | 56.1
COc1ccc(C(=O)/C(=C\c2ccco2)N2C=CC=CC2=C(C#N)C#N)cc1 | 69.2 | 98.6 | 100.0 | 82.7 | 84.3 | – | 49.7 | 62.0
CN(Cc1ccco1)C(=O)c1ccc(CNS(=O)(=O)c2ccc3c(c2)C(C)(C)C(=O)N3C)cc1 | – | · | · | – | · | · | · | ·
CCOC(=O)c1[nH]c(C)c(C(=O)N2CCN(c3ccccc3)CC2)c1C | – | – | – | – | – | · | · | ·
CCOC(=O)c1cc(S(=O)(=O)N2CCN(C3CCCCC3)CC2)cn1C | – | · | · | – | · | · | · | ·
COc1ccccc1CNC(=O)c1ccccc1C(=O)NC(CC(C)C)C(=O)NCc1ccccc1OC (stereo not drawn) | – | · | · | – | · | · | · | ·
Cc1cc(O)cc(O)c1C=NCc1ccco1 | – | – | – | – | – | · | · | ·
COC(=O)CCC(=O)NC(=S)Nc1ccc(S(=O)(=O)Nc2cc(OC)nc(OC)n2)cc1 | – | – | – | – | – | · | · | ·
O=C(COc1cccc2ccccc12)N/N=C/c1ccccc1OCc1ccc(C(=O)O)cc1 | – | – | – | – | – | · | · | ·
OCc1nc2ccccc2n1Cc1c(F)cccc1Cl | – | – | – | – | · | · | · | ·
CCOC(=O)C(C)Oc1cccc2c(=O)n(CC(=O)NCc3ccccc3)ccc12 (stereo not drawn) | 63.1 | 72.8 | 76.2 | 81.5 | · | 83.6 | 57.5 | 58.1
COC(=O)c1ccc(C)c(NS(=O)(=O)c2ccc3c(c2)OCCO3)c1 | 82.0 | 74.8 | 54.7 | 80.0 | 92.8 | 75.9 | 55.8 | 53.7
Oc1ccc2ccccc2c1/C=N/Nc1ccccc1 | – | – | – | – | – | · | · | ·
COc1ccccc1N1CCN(C(=O)C2c3ccccc3Oc3ccccc32)CC1 | 69.6 | 82.7 | 77.7 | 82.5 | 87.0 | 70.0 | 57.3 | 57.4
Clc1ccc(OCCn2cnc(Cl)c2Cl)cc1 | – | – | – | – | · | · | · | ·
CCO[C@H]1OC(C(=O)NCc2nc3ccccc3[nH]2)=C[C@@H](C2CC2)[C@@H]1CCCO | 71.8 | 74.3 | 73.4 | 71.6 | 85.9 | 78.3 | 64.1 | 53.2
Cc1ccc(CSc2nnc(-c3ccc4c(c3)OCO4)o2)cc1 | – | – | – | – | – | · | · | ·
SMILES | KLF5 inhibitor | Ba/F3 V617F tox | BaF3 tox | IEC-6 tox-1 | APP 5UTR inh | KLF5 inh confirm | IEC-6 tox-2 | IEC-6 tox confirm
Cc1cc2ncn(CCOc3ccccc3)c2cc1C | – | – | – | – | – | · | · | ·
Cc1ccc2nc(-c3ccc4c(c3)OCCO4)cn2c1 | 103.2 | 81.4 | 79.3 | 75.2 | · | 106.1 | 57.1 | 60.6
Clc1ccc2ccc3cccnc3c2n1 | – | · | · | – | · | · | · | ·
COC(=O)c1[nH]c2c(c1C)C(=O)CC(c1ccccc1)C2 (stereo not drawn) | 72.2 | 73.6 | 75.0 | 87.1 | 96.1 | 88.1 | 72.3 | 63.7
Cc1cc(SCC(=O)N(C)C2CCS(=O)(=O)C2)nc2c(C)cccc12 (stereo not drawn) | – | – | – | – | – | · | · | ·
Cc1cccc(C(C)C)c1NC(=O)c1cc2ccccc2o1 | – | · | · | – | · | · | · | ·
O=[N+]([O-])c1ccc(N=NN(CCO)CCO)cc1 | – | – | – | – | – | · | · | ·
Cc1cc(=O)n2nc(N3CCCC3C(=O)Nc3cccc(F)c3)sc2n1 (stereo not drawn) | – | · | · | – | · | · | · | ·
CCOc1ccccc1NC(=O)Cn1nnc(C(=O)NCc2ccco2)c1N | 76.3 | 87.0 | 85.6 | 86.9 | 96.0 | 88.1 | 63.8 | 58.2
CCOc1cc(NC(=O)c2ccco2)c(OCC)cc1NC(=O)c1ccco1 | – | · | · | – | · | · | · | ·
Cc1cc(C(=O)Cn2ncc(Cl)c(Cl)c2=O)c(C)n1CC(F)(F)F | 81.7 | 43.5 | 79.3 | 100.4 | 74.8 | – | – | –
CCOc1ccc(N2CC(C(=O)Nc3nnc(C4CCCCC4)s3)CC2=O)cc1 (stereo not drawn) | – | · | · | – | · | · | · | ·
CN1CCN(C(=O)C2CCN(c3ncc(C(F)(F)F)cc3Cl)CC2)CC1 | – | – | – | – | – | · | · | ·
Cn1c(N)c(-c2ccccc2)c2ccc([N+](=O)[O-])cc2c1=O | – | · | · | – | · | · | · | ·
CC(=O)Nc1ccc(/C=N/Nc2nc3ccccc3[nH]2)cc1 | – | – | – | – | – | · | · | ·
Cc1cc(=O)oc2cc(OCC(=O)c3ccccc3)ccc12 | – | · | · | – | · | · | · | ·
Cc1ccc(Nc2nc(-c3c(C)nc4ccccn34)cs2)cc1 | 87.2 | 93.7 | 92.2 | 93.8 | 96.3 | 87.0 | 79.0 | 78.5
CN(Cc1nccn1C)C(=O)CC1C(=O)NCCN1Cc1ccc(F)cc1Cl (stereo not drawn) | – | · | · | – | · | · | · | ·
CCCOc1ccc(/C(O)=C2/C(=O)C(=O)N(CCCn3ccnc3)C2c2ccc(C)o2)cc1 (stereo not drawn) | – | – | – | – | · | · | · | ·
COc1cccc(C(=O)Nc2sc3c(c2C#N)CCN(C(C)=O)C3)c1 | 73.5 | 76.0 | 80.6 | 77.0 | 92.4 | 79.0 | 56.0 | 26.2
COc1ccc(N/N=C/c2c(C(=O)O)ccc3ccccc23)cc1 | 72.8 | 35.1 | 40.0 | 41.4 | · | 91.5 | – | 35.8
COc1ccc2nc(NC(=O)CSc3nnnn3C)sc2c1 | – | – | – | – | – | · | · | ·
Cc1nc2ccccc2n1CSc1ccccc1 | – | – | – | – | – | · | · | ·
C/C(=N\NC(=O)c1c(C)nc2ccccn12)c1ccc(O)cc1O | 68.6 | · | · | 28.4 | · | 83.6 | 39.2 | 35.9
Cc1ccc(Nc2nc(-c3c(C)nc4ncccn34)cs2)cc1 | 73.4 | 76.3 | 77.9 | 89.8 | 94.8 | 78.7 | 72.6 | 59.4
COc1ccc2c(c1)C(C)=CC(C)(C)N2S(=O)(=O)c1ccc(NC(C)=O)cc1 | 81.4 | · | · | 90.1 | · | 87.7 | 59.1 | 56.6
CC(=O)Nc1ccc(N2C(C(C)=O)=NN(c3ccccc3)C2c2cccs2)cc1 (stereo not drawn) | – | – | – | – | – | · | · | ·
